Test results: PubChem BioAssay
Measured potencies and affinities stand elsewhere. Calls of active or inactive are those of the source. No rule for the calls is given here.

molecular target: Plasmodium falciparum protein kinase 6 (PK6, PF3D7_1337100) (UniProt Q8IDW1); test: PfPK6 kinase inhibitors, biochemical, TCAMS library (AID 1159586); conditions: recombinant PfPK6, Kinase-Glo ATP depletion luminescence
Sequence (Q8IDW1 1-305): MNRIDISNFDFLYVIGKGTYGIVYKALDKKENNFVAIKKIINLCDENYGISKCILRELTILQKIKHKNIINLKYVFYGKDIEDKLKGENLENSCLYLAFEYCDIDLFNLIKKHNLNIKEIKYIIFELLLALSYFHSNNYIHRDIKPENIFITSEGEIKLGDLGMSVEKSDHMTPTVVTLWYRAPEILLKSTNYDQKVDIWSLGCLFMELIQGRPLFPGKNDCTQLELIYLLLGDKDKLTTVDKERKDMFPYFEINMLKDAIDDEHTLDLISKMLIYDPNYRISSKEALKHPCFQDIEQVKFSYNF

outcome, inactive:
OC1CCCN(Cc2ccc(-c3ccc(-c4nc5ccc(F)cc5[nH]4)cc3)cc2)C1 (stereo not given)
Cc1cccc(CN2CCCN(Cc3ccc(C(=O)Nc4ccc(C)c(F)c4)cc3)CC2)c1
Cn1cncc1C(=O)Nc1cccc(-c2ccc(-c3nc4ccc(F)cc4[nH]3)cc2)c1
CSc1ccccc1NC(=S)NC1CCN(CCCCCNC(=O)/C=C/c2ccc(Cl)c(Cl)c2)CC1
NC(=O)C1Cc2ccccc2CN1CC(=O)Nc1ccccc1Sc1ccccc1 (stereo not given)
Cc1nc(/N=C(\N)NC(=O)NC2CCCCC2)nc2ccccc12
Fc1ccc(-c2cncc(Nc3ccncc3)n2)cc1
Cc1ccc(Nc2nc(C)cc(NC3CCCC3)n2)cc1
O=C(Nc1cccc(CN2CCCN(Cc3ccsc3)CC2)c1)c1cc2ccccc2s1
CCc1cccc(OCC2CCCN(c3ccc(C(=O)NC4CC4)cn3)C2)c1 (stereo not given)
